# Results: the supplement of paper PMC4466140
# How the values were obtained:
# Test in all cases: SPOT peptide array binding signal intensity (averaged, normalized) (arbitrary units (background-subtracted, floor 0; scale differs between SH3 domains)); higher = stronger binding of the SH3 domain to the peptide
# AgAbp1 = molecular target: AgAbp1
# Outline: (§1)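 Binding signal refers to normalized, background-subtracted spot intensity averaged over replicates, expressed in arbitrary units that differ between domains. GST-fused SH3 domains from four yeast species were incubated at 10 μg/ml overnight at 4°C on cellulose membranes of synthetic 15-mer peptides with cysteines replaced by serines. Bound protein was detected with anti-GST antibody, an HRP anti-mouse secondary and luminol, and quantified with Genespotter.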
# AgBbc1 = molecular target: AgBbc1
# Outline: as §1
# AgBem1-D1 = molecular target: AgBem1-D1
# Outline: as §1
# AgBzz1-D1 = molecular target: AgBzz1-D1
# Outline: as §1
# AgBzz1-D2 = molecular target: AgBzz1-D2
# Outline: as §1
# AgCyk3 = molecular target: AgCyk3
# Outline: as §1
# AgFus1 = molecular target: AgFus1
# Outline: as §1
# AgHof1 = molecular target: AgHof1
# Outline: as §1
# AgHse1 = molecular target: AgHse1
# Outline: as §1
# AgLsb1 = molecular target: AgLsb1
# Outline: as §1
# AgLsb4 = molecular target: AgLsb4
# Outline: as §1
# AgMyo5 = molecular target: AgMyo5
# Outline: as §1
# AgNbp2 = molecular target: AgNbp2
# Outline: as §1
# AgRvs167 = molecular target: AgRvs167
# Outline: as §1
# AgSho1 = molecular target: AgSho1
# Outline: as §1
# AgSla1-D1-D2 = molecular target: AgSla1-D1-D2
# Outline: as §1
# AgSla1-D3 = molecular target: AgSla1-D3
# Outline: as §1
# CaAbp1-D1 = molecular target: CaAbp1-D1
# Outline: as §1
# CaAbp1-D2 = molecular target: CaAbp1-D2
# Outline: as §1
# CaBbc1 = molecular target: CaBbc1
# Outline: as §1
# CaBem1-D1 = molecular target: CaBem1-D1
# Outline: as §1
# CaBzz1-D1 = molecular target: CaBzz1-D1
# Outline: as §1
# CaBzz1-D2 = molecular target: CaBzz1-D2
# Outline: as §1
# CaCyk3 = molecular target: CaCyk3
# Outline: as §1
# CaFus1 = molecular target: CaFus1
# Outline: as §1
# CaHof1 = molecular target: CaHof1
# Outline: as §1
# CaHse1 = molecular target: CaHse1
# Outline: as §1
# CaLsb1 = molecular target: CaLsb1
# Outline: as §1
# CaLsb4 = molecular target: CaLsb4
# Outline: as §1
# CaMyo5 = molecular target: CaMyo5
# Outline: as §1
# CaNbp2 = molecular target: CaNbp2
# Outline: as §1
# CaRvs167 = molecular target: CaRvs167
# Outline: as §1
# CaRvs167-3 = molecular target: CaRvs167-3
# Outline: as §1
# CaSho1 = molecular target: CaSho1
# Outline: as §1
# CaSla1-D1-D2 = molecular target: CaSla1-D1-D2
# Outline: as §1
# CaSla1-D3 = molecular target: CaSla1-D3
# Outline: as §1
# ScAbp1 = molecular target: ScAbp1
# Outline: as §1
# ScBbc1 = molecular target: ScBbc1
# Outline: as §1
# ScBem1-D1 = molecular target: ScBem1-D1
# Outline: as §1
# ScBzz1-D1 = molecular target: ScBzz1-D1
# Outline: as §1
# ScBzz1-D2 = molecular target: ScBzz1-D2
# Outline: as §1
# ScCyk3 = molecular target: ScCyk3
# Outline: as §1
# ScFus1 = molecular target: ScFus1
# Outline: as §1
# ScHof1 = molecular target: ScHof1
# Outline: as §1
# ScHse1 = molecular target: ScHse1
# Outline: as §1
# ScLsb1 = molecular target: ScLsb1
# Outline: as §1
# ScLsb2 = molecular target: ScLsb2
# Outline: as §1
# ScLsb3 = molecular target: ScLsb3
# Outline: as §1
# ScLsb4 = molecular target: ScLsb4
# Outline: as §1
# ScMyo3 = molecular target: ScMyo3
# Outline: as §1
# ScMyo5 = molecular target: ScMyo5
# Outline: as §1
# ScNbp2 = molecular target: ScNbp2
# Outline: as §1
# ScPex13 = molecular target: ScPex13
# Outline: as §1
# ScRvs167 = molecular target: ScRvs167
# Outline: as §1
# ScSho1 = molecular target: ScSho1
# Outline: as §1
# ScSla1-D1-D2 = molecular target: ScSla1-D1-D2
# Outline: as §1
# ScSla1-D3 = molecular target: ScSla1-D3
# Outline: as §1
# SpAbp1-D1 = molecular target: SpAbp1-D1
# Outline: as §1
# SpBbc1 = molecular target: SpBbc1
# Outline: as §1
# SpBzz1-D1 = molecular target: SpBzz1-D1
# Outline: as §1
# SpBzz1-D2 = molecular target: SpBzz1-D2
# Outline: as §1
# SpCyk3 = molecular target: SpCyk3
# Outline: as §1
# SpHof1 = molecular target: SpHof1
# Outline: as §1
# SpHof1-2 = molecular target: SpHof1-2
# Outline: as §1
# SpHof1-3 = molecular target: SpHof1-3
# Outline: as §1
# SpHse1 = molecular target: SpHse1
# Outline: as §1
# SpLsb1 = molecular target: SpLsb1
# Outline: as §1
# SpLsb4 = molecular target: SpLsb4
# Outline: as §1
# SpMyo1 = molecular target: SpMyo1
# Outline: as §1
# SpNbp2 = molecular target: SpNbp2
# Outline: as §1
# SpPex13 = molecular target: SpPex13
# Outline: as §1
# SpRvs167 = molecular target: SpRvs167
# Outline: as §1
# SpSla1-D1-D2 = molecular target: SpSla1-D1-D2
# Outline: as §1
# SpSla1-D3 = molecular target: SpSla1-D3
# Outline: as §1
binder,measurement,setting,value
LLRRTIPKRPFYHVL,SPOT peptide array binding signal intensity,AgAbp1,66.5
same,SPOT peptide array binding signal intensity,AgBbc1,73.8
same,SPOT peptide array binding signal intensity,AgBem1-D1,44.5
same,SPOT peptide array binding signal intensity,AgBzz1-D1,13
same,SPOT peptide array binding signal intensity,AgBzz1-D2,200
same,SPOT peptide array binding signal intensity,AgCyk3,≤ 0
same,SPOT peptide array binding signal intensity,AgFus1,295
same,SPOT peptide array binding signal intensity,AgHof1,11.5
same,SPOT peptide array binding signal intensity,AgHse1,828
same,SPOT peptide array binding signal intensity,AgLsb1,1
same,SPOT peptide array binding signal intensity,AgLsb4,79
same,SPOT peptide array binding signal intensity,AgMyo5,≤ 0
same,SPOT peptide array binding signal intensity,AgNbp2,121
same,SPOT peptide array binding signal intensity,AgRvs167,4.5
same,SPOT peptide array binding signal intensity,AgSho1,59
same,SPOT peptide array binding signal intensity,AgSla1-D1-D2,108
same,SPOT peptide array binding signal intensity,AgSla1-D3,0.5
same,SPOT peptide array binding signal intensity,CaAbp1-D1,604
same,SPOT peptide array binding signal intensity,CaAbp1-D2,775
same,SPOT peptide array binding signal intensity,CaBbc1,427
same,SPOT peptide array binding signal intensity,CaBem1-D1,8.5
same,SPOT peptide array binding signal intensity,CaBzz1-D1,71.5
same,SPOT peptide array binding signal intensity,CaBzz1-D2,39.5
same,SPOT peptide array binding signal intensity,CaCyk3,156
same,SPOT peptide array binding signal intensity,CaFus1,314
same,SPOT peptide array binding signal intensity,CaHof1,0.5
same,SPOT peptide array binding signal intensity,CaHse1,22
same,SPOT peptide array binding signal intensity,CaLsb1,0.5
same,SPOT peptide array binding signal intensity,CaLsb4,94.5
same,SPOT peptide array binding signal intensity,CaMyo5,0.5
RRRIAYPFYPFKKLG,SPOT peptide array binding signal intensity,AgAbp1,69
same,SPOT peptide array binding signal intensity,AgBbc1,≤ 0
same,SPOT peptide array binding signal intensity,AgBem1-D1,22
same,SPOT peptide array binding signal intensity,AgBzz1-D1,32.5
same,SPOT peptide array binding signal intensity,AgBzz1-D2,9
same,SPOT peptide array binding signal intensity,AgCyk3,1
same,SPOT peptide array binding signal intensity,AgFus1,337
same,SPOT peptide array binding signal intensity,AgHof1,8.75
same,SPOT peptide array binding signal intensity,AgHse1,914
same,SPOT peptide array binding signal intensity,AgLsb1,1.5
same,SPOT peptide array binding signal intensity,AgLsb4,19.5
same,SPOT peptide array binding signal intensity,AgMyo5,1.75
same,SPOT peptide array binding signal intensity,AgNbp2,124
same,SPOT peptide array binding signal intensity,AgRvs167,6.5
same,SPOT peptide array binding signal intensity,AgSho1,79
same,SPOT peptide array binding signal intensity,AgSla1-D1-D2,22
same,SPOT peptide array binding signal intensity,AgSla1-D3,≤ 0
same,SPOT peptide array binding signal intensity,CaAbp1-D1,482
same,SPOT peptide array binding signal intensity,CaAbp1-D2,238
same,SPOT peptide array binding signal intensity,CaBbc1,0.25
same,SPOT peptide array binding signal intensity,CaBem1-D1,23
same,SPOT peptide array binding signal intensity,CaBzz1-D1,21
same,SPOT peptide array binding signal intensity,CaBzz1-D2,9.5
same,SPOT peptide array binding signal intensity,CaCyk3,1
same,SPOT peptide array binding signal intensity,CaFus1,672
same,SPOT peptide array binding signal intensity,CaHof1,0.5
same,SPOT peptide array binding signal intensity,CaHse1,47.8
same,SPOT peptide array binding signal intensity,CaLsb1,≤ 0
same,SPOT peptide array binding signal intensity,CaLsb4,15
same,SPOT peptide array binding signal intensity,CaMyo5,0.25
same,SPOT peptide array binding signal intensity,CaNbp2,565
same,SPOT peptide array binding signal intensity,CaRvs167,13.3
same,SPOT peptide array binding signal intensity,CaRvs167-3,62.5
same,SPOT peptide array binding signal intensity,CaSho1,486
same,SPOT peptide array binding signal intensity,CaSla1-D1-D2,≤ 0
same,SPOT peptide array binding signal intensity,CaSla1-D3,2.5
same,SPOT peptide array binding signal intensity,ScAbp1,103
same,SPOT peptide array binding signal intensity,ScBbc1,≤ 0
same,SPOT peptide array binding signal intensity,ScBem1-D1,16
same,SPOT peptide array binding signal intensity,ScBzz1-D1,6
same,SPOT peptide array binding signal intensity,ScBzz1-D2,14
same,SPOT peptide array binding signal intensity,ScCyk3,38.5
same,SPOT peptide array binding signal intensity,ScFus1,230
same,SPOT peptide array binding signal intensity,ScHof1,0.5
same,SPOT peptide array binding signal intensity,ScHse1,1700
same,SPOT peptide array binding signal intensity,ScLsb1,3.5
same,SPOT peptide array binding signal intensity,ScLsb2,4
same,SPOT peptide array binding signal intensity,ScLsb3,104
same,SPOT peptide array binding signal intensity,ScLsb4,11
same,SPOT peptide array binding signal intensity,ScMyo3,4
same,SPOT peptide array binding signal intensity,ScMyo5,≤ 0
same,SPOT peptide array binding signal intensity,ScNbp2,173
same,SPOT peptide array binding signal intensity,ScPex13,0.5
same,SPOT peptide array binding signal intensity,ScRvs167,13.3
same,SPOT peptide array binding signal intensity,ScSho1,606
same,SPOT peptide array binding signal intensity,ScSla1-D1-D2,≤ 0
same,SPOT peptide array binding signal intensity,ScSla1-D3,≤ 0
same,SPOT peptide array binding signal intensity,SpAbp1-D1,155
same,SPOT peptide array binding signal intensity,SpBbc1,1
same,SPOT peptide array binding signal intensity,SpBzz1-D1,37
same,SPOT peptide array binding signal intensity,SpBzz1-D2,≤ 0
same,SPOT peptide array binding signal intensity,SpCyk3,≤ 0
same,SPOT peptide array binding signal intensity,SpHof1,37.5
same,SPOT peptide array binding signal intensity,SpHof1-2,12.5
same,SPOT peptide array binding signal intensity,SpHof1-3,225
same,SPOT peptide array binding signal intensity,SpHse1,745
same,SPOT peptide array binding signal intensity,SpLsb1,1.5
same,SPOT peptide array binding signal intensity,SpLsb4,47
same,SPOT peptide array binding signal intensity,SpMyo1,2.5
same,SPOT peptide array binding signal intensity,SpNbp2,394
same,SPOT peptide array binding signal intensity,SpPex13,5.5
same,SPOT peptide array binding signal intensity,SpRvs167,7.33
same,SPOT peptide array binding signal intensity,SpSla1-D1-D2,≤ 0
same,SPOT peptide array binding signal intensity,SpSla1-D3,1.5
